YjeE inh: inhibitors of E. coli YjeE (TsaE); purified YjeE enzyme, qHTS inhibition assay; actives 0.05% (n = 71,000); Potency, µM; AID 605
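Purified YjeE (10 uM) with BODIPY Texas Red-labeled ADP probe (2 uM); compounds pin-transferred, 15 min at room temperature. Binding inhibition read as decreased fluorescence polarization; ADP titration as control.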
TSHR agonist: activates the human thyroid stimulating hormone receptor; P16473; HEK293-CNG-TSHR cells (CNG channel as cAMP sensor), membrane potential dye, cAMP; Potency, µM (doses to about 57.1 µM), for inactives: at the top dose activation, most hits filed as activators; actives 0.48% (n = 73,000); active = well fitted activation curve with a large enough effect in the main read-out, with a control signal flat, not every such curve was filed as active; inconclusive = small, poorly fitted or top-dose-only effect, or a change in a side signal; inactive = no such curve, though single readings can be large or run the other way; % of control where 0% means no effect;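 note: the control signal comes from parental cells without the receptor; potency is the fitted concentration of half-maximal effect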
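cAMP rise detected as CNG-channel membrane depolarization by fluorescent dye (emission 590 nm), 30 min after compound, following 60 min dye loading containing 100 uM RO 20-1724 at room temperature. Cells: TSHR/CNG HEK 293, with parental CNG HEK 293 as control.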
HEK293 cAMP cs: counter-screen for TSHR agonists: cAMP increase in parental HEK293. parental HEK293 CNG cAMP sensor, membrane potential fluorescence. Potency, µM (highest dose often 57.1 µM), inactives show at the highest dose activation, hits mostly activators. actives 2.5% (n = 73,000). AID 938; note: potency is the fitted concentration of half-maximal effect; % of control where 0% means no effect; nearly all actives have a fitted effect of over 55% in size
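Parental HEK 293 cells stably expressing a modified CNG channel (no TSHR) report cAMP rise as membrane depolarization. Membrane potential dye with 100 uM RO 20-1724 was loaded for 60 min at room temperature, then compound added for 30 min; fluorescence read at 590 nm.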
BRCT inh red: inhibitors of human BRCA1 BRCT-phosphoprotein interaction (red fluorophore). P38398. BRCT-phosphopeptide binding, red fluorescence polarization. Potency, µM (top dose mostly 76.9 µM), inactives show at the highest dose activity change, negative = inhibition, most hits filed as inhibitors. actives 0.03% (n = 75,000); note: % is set by controls: 0 for no effect and ±100 for the full control effect
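Fluorescence polarization: 100 nM His-tagged BRCA1 BRCT with 100 nM TAMRA-labelled phospho-BACH1 decapeptide, phosphate buffer pH 7.3 with 150 mM NaCl, DTT, 0.01% Tween 20; 12 min RT. Binding inhibition seen as FP decrease.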
DNA Pol III inh: blocks replication by bacterial DNA polymerase III holoenzyme; reconstituted DNA polymerase III holoenzyme replication, biochemical; Potency, µM (doses to about 57.1 µM), for inactives: at the top dose activity change, negative = inhibition; actives 0.25% (n = 71,000); note: potency is the fitted concentration of half-maximal effect; % is set by controls: 0 for no effect and ±100 for the full control effect
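Reconstituted *E. coli* holoenzyme (0.35 nM Pol III, 1 nM beta, 154 nM SSB, 2 nM primase) was preincubated with compound for 15 min at RT. Synthesis on 1.4 nM ssM13Gori ran 35 min, then was stopped with PicoGreen/EDTA and read as dsDNA fluorescence.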
BRCT PPI green: blocks human BRCA1 BRCT binding to phosphopeptide, green readout; Potency, µM (top dose mostly 76.9 µM), inactives show top-dose activity change, negative = inhibition, actives largely listed as inhibitors; actives 0.05% (n = 75,000); BRCA1 BRCT-phosphopeptide binding, green fluorescence polarization; AID 875; P38398;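 note: potency is the fitted concentration of half-maximal effect; plate controls were peptide without protein for full effect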
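Compounds were incubated for 12 min at room temperature with a complex of 100 nM fluorescein-tagged pBACH1 decapeptide and 250 nM His-tagged BRCT protein. Buffer was phosphate pH 7.3 with EDTA, DTT and Tween 20. Disruption of binding lowers the polarization signal.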
HEK293 cAMP cnt: TSHR-independent cAMP elevation, counter-screen. activity change, negative = inhibition, % at 32.9 µM. 150 tested, under 10 active. AID 953. parental HEK293 CNG biosensor, cAMP membrane potential fluorescence. shares compounds with TSHR agonist
* = called active by the depositor; i = inactive; ? = inconclusive; nt = not tested or not shown; [ ] = another dose, or the depositor's remark. A selection: hits, their analogues and other compounds. The true share with any hit is near 3.2%. Unless noted, calls come from the whole dose curve; as a rule, active = well fitted curve in the direction sought with a large enough effect; inconclusive = small, poorly fitted or top-dose-only effect, or another doubt; inactive = no such curve, though single readings can be large; an effect the other way counts as inactive or inconclusive.

SMILES | YjeE inh | TSHR agonist | HEK293 cAMP cs | BRCT inh red | DNA Pol III inh | BRCT PPI green | HEK293 cAMP cnt
CCn1c(C)c(C(=O)O)c2cc(OC)ccc21 | i | 0% | -7% | -1% | -4% | -2% | 6[25.6 µM]
c1cnc(N2CCCC3(CCNCC3)C2)nc1 | i | 2% | 9% | -1% | 0% | -2% | nt
CCC(=NCC1CCCO1)c1c(O)n(Cc2ccccc2)c(=O)[nH]c1=O (centres undefined) | i | 1% | 4% | 0% | 5% | 0% | 6[25.6 µM]
CC(C)c1cc2c(c(O)c1O)[C@]1(C(=O)O)CCCC(C)(C)C1CC2 (some centres undefined) | nt | nt | nt | -1% | nt | -2%[3.08 µM] | nt
O=C(Nc1ccccn1)NC12CC3CC(CC(C3)C1)C2 | i | 20µM* | 26% | -2% | -2% | -2% | -9
CN1CCC2(CC1)CCN(C(=O)c1ccco1)CC2 | i | 6% | 14% | -4% | 3% | -1% | nt
CN1Cc2c(ccc3c2OCO3)[C@@H]2[C@@H](O)Cc3cc4c(cc3[C@@H]21)OCO4 | i | ? | 19%[25.6 µM] | 1%[34.4 µM] | -14% | 0%[34.4 µM] | nt
